Compound activity from PubChem BioAssay.
Hits are enriched below; roughly 32% of the tested compounds scored in any of these assays.
CYP2C19 inhib: inhibitors of human CYP2C19 | 96,000 tested, 21% active | AID 778 | inhibition, % at 5 µM | CYP2C19 Supersomes, luciferin-H EGE luminescence, 30 min;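 active means CYP2C19 inhibition above a set limit at 5 µM in the primary screen, cut at about 50% in these data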
PostGolgi yeast: growth inhibition of a yeast mutant, post-Golgi transport screen; post-Golgi transport phenotypic cell assay; inhibition, % at 10 µM; 98,000 tested, 0.9% active; AID 739;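 further: yeast cells grown in 1536-well plates; yeast grown about 18 h at 30C before absorbance read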
CYP2C9 inhib: blocks human cytochrome P450 2C9; CYP2C9 Supersomes, luciferin-H conversion, luminescence; inhibition, % at 5 µM; 96,000 tested, 20% active;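 active means blocking of liver enzyme CYP2C9 beyond about 50% at 5 µM, limit read from the data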
Target sequence (P11712 whole entry, looked up): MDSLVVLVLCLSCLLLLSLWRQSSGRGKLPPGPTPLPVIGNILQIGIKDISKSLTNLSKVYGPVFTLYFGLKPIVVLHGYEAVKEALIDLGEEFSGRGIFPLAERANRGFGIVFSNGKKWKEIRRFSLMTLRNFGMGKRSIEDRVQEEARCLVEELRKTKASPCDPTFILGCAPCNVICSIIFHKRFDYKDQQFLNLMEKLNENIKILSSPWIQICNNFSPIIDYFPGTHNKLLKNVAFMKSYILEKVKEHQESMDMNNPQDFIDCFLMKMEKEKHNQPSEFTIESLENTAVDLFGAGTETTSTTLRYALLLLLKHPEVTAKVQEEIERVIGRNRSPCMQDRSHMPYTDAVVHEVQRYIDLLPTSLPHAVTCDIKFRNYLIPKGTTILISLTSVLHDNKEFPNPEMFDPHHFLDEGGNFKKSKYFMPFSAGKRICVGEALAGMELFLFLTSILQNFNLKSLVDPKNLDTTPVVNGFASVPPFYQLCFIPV
PostGolgi ctrl: growth of the yeast control strain, post-Golgi counter-screen; efflux-deficient yeast background strain, growth absorbance A615, 16 h; inhibition, % at 10 µM; 98,000 tested, 5% active
CYP2C9 act: CYP2C9 (human) activation; P11712; recombinant CYP2C9, luciferin-H conversion, luminescence; stronger effect = higher value; factor 1 = untreated enzyme, 0 = blocked; activation factor at 5 µM; 96,000 tested, 1.4% active; AID 1024;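 active means activation factor of 2 or more for CYP2C9 at a 5 µM dose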
CYP2C19 activ: cytochrome P450 2C19 (human) activation; activation factor at 5 µM; AID 1025; P33261; 96,000 tested, under 10 active; recombinant CYP2C19, luciferin-H EGE luminescence; stronger effect = higher value; 0 = fully inhibited enzyme, 1 = untreated enzyme;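 active means activation factor of at least 2 at 5 µM in the primary screen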
Large screens that a line does not name were inactive. Unless noted, no stated cut-off is given here; in the data, active means inhibition above about 30%; inactive means the rest.

Cc1nc(Nc2ccc(S(N)(=O)=O)cc2)oc1C	none
COCCNC(=O)COc1ccccc1Cl	none
Cc1ccc(SCCCn2cncn2)cc1	CYP2C19 inhib 84
O=C(Nc1nnc(-c2ccccc2)o1)c1ccc(Cl)cc1	PostGolgi yeast 110, PostGolgi ctrl 74
Cc1ccccc1-n1nnnc1SC1CCOC1=O (stereo unspecified)	CYP2C19 inhib 58.6, PostGolgi ctrl 35.1, CYP2C9 act 2.2
O=C(CSc1oc(-c2cccs2)nc1S(=O)(=O)c1ccccc1)NC1CCCCC1	none
CCOc1ccc(N(CC(=O)Nc2ccc3c(c2)OCCO3)S(=O)(=O)c2c(C)noc2C)cc1	none
c1ccc(Oc2cc(-c3ccccc3)ncn2)cc1	CYP2C19 inhib 65.9
Cc1cc(NC(=O)C(C)C)ncc1NC(=O)c1cccc(F)c1	none
Nc1nnc(SCCOc2ccccc2)s1	CYP2C19 inhib 87, CYP2C9 inhib 63
O=C(CCC(=O)N1CCN(S(=O)(=O)c2ccccc2)CC1)c1cccs1	none
COCCNC(=O)CN1CCC(NC(=O)Nc2ccccc2)CC1	none
COc1ccc(S(=O)(=O)N2CCC(O)(c3ccc(Cl)cc3)CC2)cc1	CYP2C19 inhib 68, CYP2C9 act 2.3
Cc1cccc(NC(=O)CS(=O)(=O)Cc2ccccc2)n1	none
COC(=O)C(Cc1ccc(OC(=O)c2ccc(C)cc2)cc1)N1Cc2ccccc2C1=O (stereo unspecified)	CYP2C9 inhib 50.4
O=C(c1sc2ccccc2c1Cl)N(Cc1ccccc1)C1CCS(=O)(=O)C1 (stereo unspecified)	CYP2C19 inhib 52, CYP2C9 inhib 68
COCCN1Cc2cccc(C(=O)Nc3cccc(OC)c3)c2C1=O	none
O=C(CN(C1CCCCC1)S(=O)(=O)c1ccccc1)N1CCCC1	CYP2C9 inhib 51
CC1Cc2nc(SCC(=O)NCCc3ccccc3)n(C)c(=O)c2S1 (stereo unspecified)	none (no result: CYP2C19 inhib, CYP2C9 inhib, CYP2C9 act, CYP2C19 activ)
Cn1c(-c2sc3cc(C(F)(F)F)cnc3c2-c2cccnc2)n[nH]c1=S	none
CC(C)C(=O)Nc1ccc(NC(=O)c2cc3ccccc3o2)cc1	none
COc1ccc(OC)c(S(=O)(=O)N2Cc3ccccc3CC2C(=O)O)c1 (stereo unspecified)	none
Cc1cc(=O)[nH]c(SCCOc2ccc3c(c2)CCC3)n1	none
CCOC(=O)N1CCN(C(=O)CSc2nc3ccccc3c(=O)n2-c2ccccc2)CC1	CYP2C19 inhib 56, CYP2C9 inhib 98
CCOC(=O)c1c(-n2c(C)cc(C=O)c2C)sc2c1CCCC2	CYP2C9 inhib 61
Cc1cc(C(=O)Nc2ccccc2C(F)(F)F)no1	none
O=C(O)c1ccc2c(c1)ncn2C1CCCCCC1	none (no result: CYP2C19 inhib, CYP2C9 inhib, CYP2C9 act, CYP2C19 activ)
CCCC(=O)Nc1cc(-c2nnc(OC)c3ccccc23)ccc1N1CCCCC1	PostGolgi ctrl 43
Cc1cc(C(=O)NNC(=S)NC(C)c2ccccc2)c2ccccc2n1 (stereo unspecified)	CYP2C9 inhib 55
N#C/C(=C/N1CCOCC1)c1ccccc1	CYP2C19 inhib 53.2
Cn1nc(-c2ccc(N3CCOCC3)c(NS(=O)(=O)c3ccccc3)c2)c2ccccc2c1=O	CYP2C19 inhib 53
COc1ccccc1N1CCN(C(=O)CSc2nnc(NC(=O)C3CC3)s2)CC1	CYP2C9 inhib 81.6
Cc1ccc(S(=O)(=O)Nc2ccc3c(c2)ncn3C(C)(C)C)cc1	CYP2C19 inhib 92, CYP2C9 inhib 80
COc1ccc(N2CCN(CCCNC(=O)C3CCCN(S(=O)(=O)c4cnc[nH]4)C3)CC2)cc1 (stereo unspecified)	none
Cn1c(=O)c(=O)n(C)c2cc(S(=O)(=O)N3CCN(c4cccc(C(F)(F)F)c4)CC3)ccc21	none
Cc1ccc(C(=O)Nc2cc(Cl)ccc2N2CCCCC2)s1	none
COc1ccc(-n2cc(C(=O)c3cc4ccccc4oc3=O)c(C(C)=O)n2)cc1	none
CC(Sc1ccc2c(c1)OCCO2)C(=O)Nc1ncc(Cl)cc1Cl (stereo unspecified)	CYP2C19 inhib 70
Cc1c(C#N)c(N=CN(C)C)c(C(=O)c2ccc(Br)cc2)n1-c1ccc(Cl)cc1	none
CC(=O)N1CCN(c2ccccc2NC(=O)COc2cc(C)ccc2C(C)C)CC1	CYP2C19 inhib 89.5, CYP2C9 inhib 94.3
Cc1cc(OCC(F)(F)C(F)(F)C(F)(F)C(F)(F)C(F)(F)C(F)F)nc(N)n1	CYP2C19 inhib 64.0, PostGolgi yeast 37.0, CYP2C9 inhib 56.7
CCOC(=O)N1CCC(N2C(=O)c3ccccc3C2Nc2cc(C(=O)OC)cc(C(=O)OC)c2)CC1 (stereo unspecified)	CYP2C19 inhib 73.1, CYP2C9 inhib 65.6
CCCCCC(=O)Nc1nc(C)c(-c2csc(Nc3cc(Cl)ccc3OC)n2)s1	none
C=CCOC(=O)C(C#N)c1nc2ccccc2nc1N1CCN(c2ccccc2OC)CC1 (stereo unspecified)	CYP2C9 inhib 72
O=C(CCCc1nc(-c2ccc(Cl)cc2)no1)N1CCOCC1	none (no result: CYP2C19 inhib, CYP2C9 inhib, CYP2C9 act, CYP2C19 activ)
O=C(CSc1nc2ccccc2[nH]1)Nc1ccc(F)cc1	CYP2C19 inhib 94, CYP2C9 inhib 84
Cc1ccc(N2C(N)=C(C#N)C3(C(=O)N(C)c4ccccc43)C3=C2CC(C)(C)CC3=O)cc1Cl (stereo unspecified)	CYP2C9 inhib 54
CSc1ccc(S(=O)(=O)NCc2ccc(Cl)cc2Cl)cc1	CYP2C19 inhib 86, CYP2C9 act 2.4
CCOC(=O)N1CCC(N2C(=O)c3cc(C(=O)NC4CCCCC4)ccc3C2O)CC1 (stereo unspecified)	none
Cc1cccc(NC(=O)CN(C)S(=O)(=O)c2ccccc2)n1	none
O=C(C1CCCN(S(=O)(=O)c2ccc(Cl)cc2)C1)N(Cc1cccs1)C1CC1 (stereo unspecified)	CYP2C19 inhib 69, PostGolgi yeast 94
CCn1ncc(C2=NOC(C(=O)NCc3ccc(Cl)cc3)C2)c1C (stereo unspecified)	CYP2C19 inhib 66, CYP2C9 inhib 50
CCN1C(=O)/C(=C/c2cn(C)nc2C)SC1=S	none
COC(=O)c1cn(NC(=O)c2cccnc2)c(=O)c2ccccc12	none
CCN(CCNC(=O)C1CCN(S(C)(=O)=O)CC1)c1ccccc1	none
CCn1c(SC(C)C(=O)O)nc2sc3c(c2c1=O)CCC3 (stereo unspecified)	CYP2C9 inhib 74
O=C(NCc1ccc(F)cc1)c1cnn2ccccc12	CYP2C19 inhib 59.5
Cn1nc(OCc2ccccc2)ccc1=O	none
CC(=O)C1C(c2ccncc2)NC(=O)NC1(O)C(F)(F)F (stereo unspecified)	none (no result: CYP2C19 inhib, CYP2C9 inhib, CYP2C9 act, CYP2C19 activ)
CCCc1nc2ccccc2n1CCOC	none
CCN(CCNC(=O)c1cc(C)nn1-c1ccccc1)c1ccccc1	CYP2C19 inhib 79
Cc1sc(CO)c(Sc2ccccc2)c1C(=O)O	PostGolgi ctrl 34.0 (no result: CYP2C19 inhib, CYP2C9 inhib, CYP2C9 act, CYP2C19 activ)
CN(Cc1cccs1)S(=O)(=O)c1cccs1	CYP2C19 inhib 92
CCCCOC(=O)Sc1nc2ccccc2o1	CYP2C19 inhib 57.5, CYP2C9 inhib 52.1
O=C(CCC1CCCC1)NC1CCCCC1	CYP2C19 inhib 57
CCN(CC)S(=O)(=O)c1ccc(C)c(NC(=O)COC(=O)c2ccc(C)c(S(=O)(=O)N3CCOCC3)c2)c1	CYP2C19 inhib 92, CYP2C9 inhib 96
CCC(=O)N1CCc2cc(S(=O)(=O)N3CCc4ccccc4C3)ccc21	none
O=C(Nc1cccc(Cl)c1)Nc1nccs1	none
